Screening data from PubChem BioAssay.
PINK1 modulator: PINK1 expression modulation | Potency, µM (highest dose often 76.6 µM), inactives show at the highest dose activation (PINK1 increase), most hits filed as activators | hit rate 0.2% among 410,000 | AID 624263 | PINK1 immunofluorescence, high-content cytometry, 24 h; active means well fitted activation curve with a large enough effect; inconclusive means small, poorly fitted or top-dose-only effect; cell line not stated here; further: potency means the concentration at half of the fitted maximal effect; % of control where 0% means no effect; nearly all actives have a fitted effect of over 65% in size
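Compound titrations (5 concentrations, 24 h) on a stable cell line; DMSO and CCCP controls. Endpoint: fixed-cell PINK1 immunofluorescence with mitochondrial, cell and nuclear markers, scanned by microplate cytometer.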
SW480 rereplic: inducers of DNA re-replication in SW480 colon cancer cells | SW480 DNA re-replication, Hoechst DNA content imaging, 48 h | Potency, µM (top dose mostly 46.1 µM), for the others: at the top dose re-replication activation, usual class: activators | hit rate 1.8% among 340,000; further: potency means the concentration at half of the fitted maximal effect; % of control where 0% means no effect; nearly all actives have a fitted effect of over 55% in size
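Per well, 250 cells were exposed to pinned compound for 48 hr. Nuclear DNA was visualised with Hoechst (40 min, 37 C) and total object intensity recorded by fluorescence scanning.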
IL1B secr inh: inhibitors of inflammasome signaling (IL-1 beta secretion). activity change, % at 57.5 µM. THP-1 LPS/ATP IL-1B secretion, AlphaLISA, 16 h; active compounds read low. hit rate 4.7% among 360,000; in the data active means activity change below about -50%; inconclusive means mostly about -30% to -49%; further: on the % scale 0 is the no-effect control and ±100 the full control effect
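Secreted IL-1B measured by AlphaLISA bead assay after 16 h compound exposure of THP-1 cells; compounds (final up to 57.5 uM) added 1 h before LPS (250 ng/mL) and ATP (1.25 mM) stimulation; lower signal means less secretion.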
MCF10A rerep: induces DNA re-replication in MCF 10a normal breast cells. MCF 10A DNA re-replication, Hoechst nuclear intensity, 48 h. Potency, µM (top dose mostly 46.1 µM), for inactives: at the top dose activity, positive = re-replication, most hits filed as activators. hit rate 2.9% among 350,000. AID 624296; further: potency means the concentration at half of the fitted maximal effect; % of control where 0% means no effect; nearly all actives have a fitted effect of over 50% in size
ATXN2 expr inh: ATXN2 expression inhibition; HEK-293 ATXN2-luciferase reporter, luminescence, 24 h; Potency, µM (doses to about 57 µM), for inactives: at the highest dose activity change, negative = inhibition, actives largely listed as inhibitors; hit rate 0.72% among 360,000; further: potency means the concentration at half of the fitted maximal effect; on the % scale 0 is the no-effect control and ±100 the full control effect; nearly all actives have a fitted effect of over 55% in size
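ATXN2-luciferase reporter cells (luciferase flanked by upstream and downstream ATXN2 gene portions) were treated 24 h at 37 °C with compounds at up to 57 uM. SteadyGlo luminescence gave expression; GF-AFC fluorescence gave viability.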
ATXN viability: reduces viability in counter-screen for ATXN expression inhibitors; hit rate 0.49% among 400,000; Potency, µM (top dose mostly 56.7 µM), usual class: cytotoxic; AID 651635; S2 cells (HEK-293 line with an ATXN2-luciferase reporter) viability, CellTiter-Fluor protease fluorescence, 24 h; further: potency means the concentration at half of the fitted maximal effect; nearly all actives have a fitted effect of over 40% in size
* = called active by the depositor; i = inactive; ? = inconclusive; . = not tested or not shown; [ ] = remark or other dose. The list is not random: actives were taken first. Their share in the collection is about 7.1%. Unless noted, the call rests on the fitted dose curve; in most records, active means well fitted curve in the direction sought with a large enough effect; inconclusive means small, poorly fitted or top-dose-only effect, or another doubt; inactive means no such curve, though single readings can be large; an effect the other way counts as inactive or inconclusive.

SMILES	PINK1 modulator	SW480 rereplic	IL1B secr inh	MCF10A rerep	ATXN2 expr inh	ATXN viability
CCC(=O)Nc1sc2c(c1C#N)CCC2	2%	-3%	24	-3%	-13%	i
CCc1ccc2oc(C(=O)NCc3ccncc3)c(C)c2c1	1%[38.3 µM]	-12%	-66*	5%	12%	?
Cc1[nH]nc2ncc(C(=O)c3ccccc3O)cc12	-1%	20%	-51*	15%	28%	i
O=S(=O)(Nc1nc2ccccc2nc1Cl)c1ccccc1	1%	5%	0	0%	.	i
COc1cccc(N2CCN(c3ncnc4c3[nH]c3ccc(F)cc34)CC2C)c1 (configuration not stated)	-4%	?	-112*	?	3.5µM*	10µM*
COc1ccc(CC(N)c2csc(NC(=O)Nc3ccc(F)cc3)n2)cc1 (configuration not stated)	4%	.	-65*	.	-32%	i
Oc1ccccc1C1N=C(c2ccccc2)NC(c2ccccc2)=N1	1%	1%	-55*	2%	0%	i
O=c1c2ccccc2cnn1Cc1ccc(Cl)c(Cl)c1	2%	5%	10	1%	-16%	i
COC(=O)C1CCN(Cc2ccc3c(c2)CN(C(=O)c2ccnn2C)CCO3)CC1	0%	.	.	.	.	i
COc1ccc(C(C#N)=C2C=CC(=NO)C=C2)cc1	0%	?	-101*	23µM*	56%	?
Cc1cc(=O)c(C(=O)NCCCc2ccncc2)c2n1-c1ccccc1SC(c1cccs1)C2 (configuration not stated)	1%	.	.	.	.	i
Cc1cc(C)nc(N(C#N)CN2C(=O)c3ccccc3C2=O)n1	-4%[38.3 µM]	-5%	-15	0%	-3%	i
O=C(NCc1cccnc1)C1CC(c2cccc(Br)c2)=NO1 (configuration not stated)	6%	?	72	5.8µM*	2%	i
CCOC(=O)c1cnc2c(C)cc(C)cc2c1NCCCN1CCOCC1	1%	26%	-71*	6%	.	?
COc1ccc(/C=N/Nc2cc(N(C)C)nc(N(C)C)n2)cc1	5%	?	-75*	?	-5%	i
Oc1ccc(N2CCN(C(c3ccc(Cl)cc3)c3nnnn3Cc3ccc(F)cc3)CC2)cc1 (configuration not stated)	-1%	.	.	.	.	.
O=[N+]([O-])c1ccc(N(CC2CO2)S(=O)(=O)c2ccccc2)cc1 (configuration not stated)	-1%	-6%	-73*	10%	16%	i
O=C(Nc1cccc(S(=O)(=O)C(F)F)c1)c1ccc(S(=O)(=O)N2CCOCC2)cc1	-2%	7%	-19	?	-10%	i
O=C(Nc1ccc(F)cc1F)c1ccc2c(c1)CCN2S(=O)(=O)c1ccc(Cl)cc1	0%	.	.	.	-12%	?
CCCCc1nn2c(C)c(-c3ccc(OCC)cc3)nc2s1	3%	.	.	.	4%	i
CCC1(C2CCN(C(=O)c3csc(C(C)=O)c3)CC2)NC(=O)N(CCc2scnc2C)C1=O (configuration not stated)	-1%	.	.	.	.	i
O=C(NCCCN1CCOCC1)c1ccc(-n2nc(C(F)(F)F)cc2-c2cccs2)cc1	0%	0%	-87*	?	?	i
O=c1cc(N2CCCCC2)c(-c2ccccc2)nn1Cc1ccc(F)cc1	3%	-13%	-25	?	-10%[11.3 µM]	i
Cc1ccc2occ(CC(=O)N(Cc3ccc(Cl)cc3)C3CCS(=O)(=O)C3)c2c1 (configuration not stated)	0%	.	.	.	?	?
CC(C)OC(=O)CN1C(=O)S/C(=C/c2ccc(N3CCCCC3)o2)C1=O	.	?	-104*	26%	-3%	i
CCOC(=O)C1(Cc2ccccc2)CCN(Cc2ccc(C)s2)CC1	?	0%	-26	?	-37%	i
CCN1C(=O)[C@H]2[C@@H](c3ccc(-c4cccc(Cl)c4)cc3)N3CCCC[C@@]3(C(=O)OC)[C@H]2C1=O	6%	3%	-1	1%	-4%	i
Cc1cc(-c2ccccc2)nc(N/N=C/c2ccc(N(C)C)cc2)n1	2%	3%	-20	?	.	i
